Assay results: PubChem BioAssay (NCI)
The panel holds about 83,000 compounds, 20% with a hit somewhere; the sample as a whole holds those more often.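 Each cell line was grown in a 96-well plate and treated with one concentration of compound for 48 hours. Values below 10 were considered active.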 Active and inactive are the calls of the source.

Columns and labels:
Assay in all cases: NCI-60 one-dose screen, 48 h (100 = growth as untreated, 0 = no growth, -100 = all killed)
Details in all cases: 10 µM unless noted
HCT-15 colon = test system: HCT-15 colon
HT29 colon = test system: HT29 colon
SNB-75 CNS = test system: SNB-75 CNS
SNB-19 CNS = test system: SNB-19 CNS
SK-MEL-5 melanoma = test system: SK-MEL-5 melanoma
UACC-62 melanoma = test system: UACC-62 melanoma
LOX IMVI melanoma = test system: LOX IMVI melanoma
SK-MEL-28 melanoma = test system: SK-MEL-28 melanoma
U251 CNS = test system: U251 CNS
PC-3 prostate = test system: PC-3 prostate

Measured: growth

COc1ccc(-c2cc(C(=O)N=Nc3c(O)[nH]c4ccccc34)no2)cc1
inactive: HCT-15 colon 104% | HT29 colon 99.5% | SNB-75 CNS 66.5% | SNB-19 CNS 91.5% | SK-MEL-5 melanoma 98.9% | UACC-62 melanoma 100% | LOX IMVI melanoma 99.7% | SK-MEL-28 melanoma 109%

Cc1csc2ccc(Cl)cc12
inactive: HCT-15 colon 95.6% | HT29 colon 102% | SNB-75 CNS 69.7% | SNB-19 CNS 99.2% | SK-MEL-5 melanoma 107% | UACC-62 melanoma 96.2% | LOX IMVI melanoma 103% | SK-MEL-28 melanoma 104%

NS(=O)(=O)N(c1cc(C(F)(F)F)cc(C(F)(F)F)c1)C1CCN(Cc2ccc(F)cc2)CC1
active: HT29 colon 8.44%
inactive: HCT-15 colon 24.4% | SNB-75 CNS 55.3% | U251 CNS 59.8% | PC-3 prostate 34.2% | SK-MEL-5 melanoma 32.2% | UACC-62 melanoma 57.1% | LOX IMVI melanoma 68.9% | SK-MEL-28 melanoma 82.1%

C/C=C/C(N)=O
inactive: HCT-15 colon 96.9% | HT29 colon 102% | SNB-75 CNS 90.6% | U251 CNS 104% | PC-3 prostate 93.9% | SK-MEL-5 melanoma 96.7% | UACC-62 melanoma 105% | LOX IMVI melanoma 99.3% | SK-MEL-28 melanoma 93%

Nc1cccc(NC(=O)C(=O)Nc2cccc(N)c2)c1
inactive: HCT-15 colon 94.5% | HT29 colon 115% | SNB-75 CNS 94% | U251 CNS 95.8% | PC-3 prostate 99.8% | SK-MEL-5 melanoma 117% | UACC-62 melanoma 90.6% | LOX IMVI melanoma 90% | SK-MEL-28 melanoma 103%

N#Cc1c(N)nc(N)nc1Nc1ccc(Br)cc1
inactive: HCT-15 colon 103% | HT29 colon 93.9% | SNB-75 CNS 96.8% | U251 CNS 96.9% | PC-3 prostate 79.1% | SK-MEL-5 melanoma 89.6% | UACC-62 melanoma 86.4% | LOX IMVI melanoma 92.4% | SK-MEL-28 melanoma 110%

CSc1ncnc2c1ncn2C1CCCO1 (centres undefined)
inactive: HCT-15 colon 103% | HT29 colon 99.7% | SNB-75 CNS 83.2% | U251 CNS 103% | PC-3 prostate 106% | SK-MEL-5 melanoma 107% | UACC-62 melanoma 88.5% | LOX IMVI melanoma 102% | SK-MEL-28 melanoma 141%

O=C(/C=C\c1cccc([N+](=O)[O-])c1)c1ccccc1
inactive: HCT-15 colon 21% | SNB-75 CNS 77.6% | U251 CNS 31.1% | PC-3 prostate 40.7% | SK-MEL-5 melanoma 76.3% | UACC-62 melanoma 71.9%
active: HT29 colon 4.18% | LOX IMVI melanoma 3.66% | SK-MEL-28 melanoma 5.24%

CCc1ccc(C(c2ccc(CC)cc2)C(Cl)(Cl)CCl)cc1
inactive: HCT-15 colon 89.7% | HT29 colon 76.8% | SNB-75 CNS 80.6% | U251 CNS 89% | PC-3 prostate 80.5% | SK-MEL-5 melanoma 90% | UACC-62 melanoma 88.2% | LOX IMVI melanoma 93.6% | SK-MEL-28 melanoma 92.4%

CCNS(=O)(=O)c1ncnc2nc[nH]c12
active: U251 CNS -14%
inactive: HCT-15 colon 94.3% | HT29 colon 114% | SNB-75 CNS 122% | PC-3 prostate 85.2% | SK-MEL-5 melanoma 113% | UACC-62 melanoma 94.7% | LOX IMVI melanoma 22% | SK-MEL-28 melanoma 143%

COc1ccc(CCN2CC=Cn3c2nc2ccccc2c3=O)cc1
inactive: HCT-15 colon 15.9% | HT29 colon 12.9% | SNB-75 CNS 37.1% | U251 CNS 27.6% | PC-3 prostate 34.1% | UACC-62 melanoma 31.8% | LOX IMVI melanoma 14.1% | SK-MEL-28 melanoma 78.7%
active: SK-MEL-5 melanoma -13.8%

COc1ccc(-c2cc(-c3cccnc3)nc3sc4c(=O)n(-c5ccc(C)cc5)cnc4c23)cc1OC
inactive: HCT-15 colon 94.2% | HT29 colon 104% | SNB-75 CNS 74.9% | U251 CNS 103% | PC-3 prostate 91.2% | SK-MEL-5 melanoma 94.2% | UACC-62 melanoma 97.3% | LOX IMVI melanoma 97.9% | SK-MEL-28 melanoma 89.3%

Cc1ccc2c(c1)C(=O)c1c-2c(OCCCN(C)C)nc2ccccc12
active: HCT-15 colon -17.8% | HT29 colon -33% | U251 CNS 4.38% | UACC-62 melanoma -66% | LOX IMVI melanoma -71.9% | SK-MEL-28 melanoma -54%
inactive: SNB-75 CNS 38.5% | PC-3 prostate 18.6% | SK-MEL-5 melanoma 28.5%

CC(=O)Nc1ccc2c(c1)c(NC(C)=O)nn2C(=O)Nc1ccc(Cc2ccccc2)cc1
inactive: HCT-15 colon 78.8% | HT29 colon 89.1% | SNB-75 CNS 106% | U251 CNS 69.5% | PC-3 prostate 63.5% | SK-MEL-5 melanoma 109% | UACC-62 melanoma 20% | LOX IMVI melanoma 53.6% | SK-MEL-28 melanoma 141%

CC1(C)CC(C(=O)OCCCCCCCCCCC[P+](c2ccccc2)(c2ccccc2)c2ccccc2)C(C)(C)N1O (centres undefined)
inactive: HCT-15 colon 88.5% | U251 CNS 110% | LOX IMVI melanoma 117%
active: HT29 colon -33.9% | SNB-75 CNS -57.9% | PC-3 prostate -70.1% | SK-MEL-5 melanoma -97.6% | UACC-62 melanoma -69.3% | SK-MEL-28 melanoma -95.2%

CN(C)c1ccc(/C=C\C2=[N+](C)c3ccccc3C2(C)C)cc1
inactive: HCT-15 colon 63.2% | HT29 colon 10.5% | SNB-75 CNS 31.3% | U251 CNS 11% | UACC-62 melanoma 15.9% | LOX IMVI melanoma 16.1% | SK-MEL-28 melanoma 37.5%
active: PC-3 prostate -4.73% | SK-MEL-5 melanoma 3.41%

Nc1cc2ccncc2c2ccccc12
inactive: HCT-15 colon 75.1% | HT29 colon 65.2% | SNB-75 CNS 116% | U251 CNS 81.1% | PC-3 prostate 83.1% | SK-MEL-5 melanoma 76.9% | UACC-62 melanoma 60.7% | LOX IMVI melanoma 50.8% | SK-MEL-28 melanoma 103%

Cc1cc(-c2nc3ccccc3s2)ccc1NC(=O)COc1ccc(Cl)cc1
inactive: HCT-15 colon 92.7% | HT29 colon 101% | SNB-75 CNS 84.4% | U251 CNS 94.1% | PC-3 prostate 83.2% | SK-MEL-5 melanoma 98.8% | UACC-62 melanoma 96.1% | LOX IMVI melanoma 94.5% | SK-MEL-28 melanoma 114%

Cn1c2c(Cl)c(Cl)ccc2c2ccn3c(=O)c4ccccc4nc3c21
inactive: HCT-15 colon 102% | HT29 colon 105% | SNB-75 CNS 91.6% | U251 CNS 100% | PC-3 prostate 101% | SK-MEL-5 melanoma 95.2% | UACC-62 melanoma 90.6% | LOX IMVI melanoma 104% | SK-MEL-28 melanoma 117%

NS(=O)(=O)c1ccc(Nc2nc3n[nH]c(Nc4ccccc4)c3c(=O)[nH]2)cc1
inactive: HCT-15 colon 108% | HT29 colon 101% | SNB-75 CNS 70.8% | U251 CNS 101% | PC-3 prostate 92.1% | SK-MEL-5 melanoma 99% | UACC-62 melanoma 105% | LOX IMVI melanoma 101% | SK-MEL-28 melanoma 111%

O=C(Nc1ccc(CN2CCOCC2)cc1)c1[nH]ncc1Nc1ncnc2sccc12
inactive: U251 CNS 13.8% | PC-3 prostate 11% | UACC-62 melanoma 10.1%
active: HCT-15 colon 5.47% | HT29 colon 9.37% | SNB-75 CNS -24.7% | SK-MEL-5 melanoma -16.5% | LOX IMVI melanoma -14.4% | SK-MEL-28 melanoma 7.07%

CC(=O)OC1Oc2cc(C)c(C)cc2-c2oc(=O)c(-c3cc4ccc(N(C)C)cc4oc3=O)cc21 (centres undefined)
inactive: HCT-15 colon 100% | HT29 colon 100% | SNB-75 CNS 69% | U251 CNS 115% | PC-3 prostate 61.9% | SK-MEL-5 melanoma 49.8% | UACC-62 melanoma 61.6% | LOX IMVI melanoma 101% | SK-MEL-28 melanoma 115%

CNc1cc2nc3cc(NC)c(C)cc3cc2cc1C
active: U251 CNS 9.07% | LOX IMVI melanoma 6.5%
inactive: HCT-15 colon 11.1% | HT29 colon 10% | SNB-75 CNS 16.5% | PC-3 prostate 18.2% | SK-MEL-5 melanoma 35.7% | UACC-62 melanoma 45.7% | SK-MEL-28 melanoma 46%

CC1=NNC(=O)C1C (centres undefined)
inactive: HCT-15 colon 98.7% | HT29 colon 109% | SNB-75 CNS 91.4% | U251 CNS 105% | PC-3 prostate 108% | SK-MEL-5 melanoma 103% | UACC-62 melanoma 94.5% | LOX IMVI melanoma 99% | SK-MEL-28 melanoma 106%

COc1cccc(/C=C\C(=O)c2ccccc2)c1
inactive: HCT-15 colon 66.3% | HT29 colon 73.4% | SNB-75 CNS 78.9% | U251 CNS 35.1% | PC-3 prostate 63.5% | SK-MEL-5 melanoma 90.8% | UACC-62 melanoma 70.7% | LOX IMVI melanoma 30.3% | SK-MEL-28 melanoma 103%

O=C1OC2C(I)C3CC2C1C3c1ccccc1 (centres undefined)
inactive: HCT-15 colon 105% | HT29 colon 98.7% | SNB-75 CNS 73.5% | U251 CNS 104% | PC-3 prostate 93.8% | SK-MEL-5 melanoma 108% | UACC-62 melanoma 93.1% | LOX IMVI melanoma 93.4% | SK-MEL-28 melanoma 105%

CCOC(=O)c1c2ncccc2n2c(=O)n(-c3ccc(Cl)cc3)nnc12
inactive: HCT-15 colon 96.6% | HT29 colon 108% | SNB-75 CNS 86.7% | U251 CNS 95.1% | PC-3 prostate 95.6% | SK-MEL-5 melanoma 85.8% | UACC-62 melanoma 46.6% | LOX IMVI melanoma 41.1% | SK-MEL-28 melanoma 115%

COc1nc2c(cc1S(=O)(=O)c1ccccc1)CCc1c-2cnn1Cc1ccccc1
inactive: HCT-15 colon 43.1% | HT29 colon 13.9% | SNB-75 CNS 72.1% | U251 CNS 48.1% | PC-3 prostate 38.3% | SK-MEL-5 melanoma 34.7% | UACC-62 melanoma 52% | LOX IMVI melanoma 65.9% | SK-MEL-28 melanoma 92.3%

CCCCNP1(NCCCC)=NP(NCCCC)(NCCCC)=NP(NCCCC)(NCCCC)=NP(NCCCC)(NCCCC)=N1
inactive: HCT-15 colon 99.3% | HT29 colon 11.9% | U251 CNS 11% | UACC-62 melanoma 20.3% | SK-MEL-28 melanoma 37.4%
active: SNB-75 CNS 8.44% | PC-3 prostate -6.45% | SK-MEL-5 melanoma -93.8% | LOX IMVI melanoma 1.62%
